Compounds with a hit are over-represented: about 4.7% of the library has one in this group of screens.
TRHR agonist – TRH receptor (human) agonism; P34981; TRHR cells, calcium flux fluo-8, FDSS agonist mode; activation, % at 2 µM; 0.18% of 360,000 active; AID 493084; further: 0% is about no effect
Target sequence (P34981 whole entry, looked up): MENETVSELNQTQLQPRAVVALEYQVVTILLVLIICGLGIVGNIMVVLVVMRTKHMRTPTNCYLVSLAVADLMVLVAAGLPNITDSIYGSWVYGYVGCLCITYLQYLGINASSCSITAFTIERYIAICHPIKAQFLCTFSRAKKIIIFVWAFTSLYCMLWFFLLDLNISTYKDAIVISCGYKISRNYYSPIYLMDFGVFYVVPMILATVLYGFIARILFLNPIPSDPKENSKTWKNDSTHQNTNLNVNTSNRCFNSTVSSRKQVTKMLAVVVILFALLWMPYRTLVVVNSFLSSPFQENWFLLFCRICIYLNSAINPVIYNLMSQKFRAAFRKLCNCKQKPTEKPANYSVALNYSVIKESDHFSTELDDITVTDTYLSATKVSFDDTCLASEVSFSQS
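TRHR-expressing cells, plated overnight in medium with 10% serum, were loaded with fluo-8 calcium dye at room temperature. After a 10 s baseline, library compound was pin-added and calcium release was recorded kinetically (ex 480/em 530) as agonist response.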
D1 ag – activates the human D1 dopamine receptor; AID 504660; activation, % at 2 µM; HEK293 T-REx D1 cells, calcium flux, agonist mode; P21728; 1% of 360,000 active; further: 0% is about no effect
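Tetracycline-induced HEK293 TREx D1 cells, force-coupled to calcium signalling, were dye-loaded with a no-wash calcium kit. Compound was pin-added after a 10 s baseline. Fluorescence was read kinetically at 1 cycle/s for 180 s, with calcium rises flagged as agonism.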
TRHR PAM – allosterically enhances the human TRH receptor | P34981 | 0.66% of 360,000 active | TRHR cells, fluo-8 calcium fluorescence, EC20 TRH enhancement | enhancement, % at 2 µM; in the data active means enhancement above about 30%; further: 0% is about no effect
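TRHR-expressing cells loaded with fluo-8 calcium dye were read kinetically (ex 480/em 530) during compound addition, then stimulated with an EC20 of TRH (10 nM final). Enhancement of the Gq-mediated intracellular calcium response was scored.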
D1 PAM – enhances dopamine response at the human D1 receptor; P21728; HEK293 TREx D1 cells, calcium flux, dopamine EC20 potentiation; potentiation, % at 10 µM; 0.036% of 360,000 active; in the data active means potentiation above about 30%; further: 0% is about no effect
D1 antagonist – human D1 dopamine receptor antagonism; HEK293 TREx D1 cells, calcium flux, dopamine EC80; active compounds read low; AID 504652; 3.2% of 360,000 active; activity change, negative = inhibition, % at 10 µM; in the data active means activity change below about -30%; further: on the % scale 0 is the no-effect control and ±100 the full control effect
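Compound effects on dopamine-evoked calcium signalling were measured in tetracycline-induced HEK293 Trex D1 cells. Dopamine at EC80 followed a 180 s compound pre-read, and fluorescence was tracked kinetically for 180 s more.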
Active calls of the source: *; · = no result shown. Unless noted, no stated cut-off is given here; in the data, active means activation above about 30%; inactive means the rest.

SMILES | TRHR agonist | D1 ag | TRHR PAM | D1 PAM | D1 antagonist
O=C(COC(=O)c1cccnc1Cl)Nc1cc(S(=O)(=O)N2CCCCCC2)ccc1Cl | 1 | 15 | -12 | -8 | -17
O=C1N(Cc2cccc(Cl)c2)C[C@@H]2C[C@@H](c3cccc4cccnc34)N3CCC[C@@]123 | 2 | 1 | -12 | 0 | -9
CCc1ccc(NC(=O)NNC(=O)CCc2ccccc2)cc1 | 0 | 1 | 1 | -5 | -61*
CCN(CC)S(=O)(=O)c1ccc(NCCCn2ccnc2)c([N+](=O)[O-])c1 | 0 | 0 | -18 | 2 | -7
COC(=O)N1C(=O)[C@](c2ccc(OC)cc2)(C(C)C)N1C(=O)OC | 10 | 4 | 0 | -4 | 15
C/C(N)=C(/C#N)C(=O)CSc1nnc(-c2ccc3c(c2)OCO3)o1 | 1 | 2 | 6 | -9 | 0
CC(C)C(=O)N1CCc2cc(-c3csc(N)n3)ccc21 | 0 | 2 | 4 | -6 | -43*
O=C(Cn1cc(SCc2ccccc2F)c2ccccc21)N1CCCCC1 | 0 | 5 | 17 | 1 | -6
CCc1ccccc1N1CCN(S(=O)(=O)c2ccc(F)c(C)c2)CC1 | 1 | 7 | -5 | -2 | -37*
CCOc1ccc(NC(=O)CN(C)C(=O)c2ccc(C3SCCS3)cc2)cc1OCC | 0 | 1 | -1 | -19 | -45*
O=C1CCc2cc(S(=O)(=O)N3CCC(C(=O)NC4CCCC4)CC3)ccc2N1 | 0 | 0 | 8 | -4 | -31*
CCc1ccc(N2CCn3c2nc2c3c(=O)n(Cc3ccc(F)cc3)c(=O)n2C)cc1 | 0 | 11 | -5 | -6 | -46*
COc1ccccc1CN1C[C@@H]2C[C@@H](c3ccc4nsnc4c3)N3CCC[C@@]23C1=O | -1 | 0 | -3 | -4 | -72*
O=C(CCc1ccccc1)NNC(=S)NC(=O)c1ccccc1 | 0 | 1 | -5 | -10 | -9
COc1cccc(-c2cc(C(=O)NCc3ccco3)no2)c1 | 0 | 1 | 4 | -5 | -9
Cc1ccc2c(c1)c(=O)c(C(=O)c1ccc3c(c1)OCO3)cn2Cc1cccc(F)c1 | 0 | 2 | 4 | -3 | -66*
CC(C)CC(NC(=O)c1ccc(Cl)cc1)C(=O)O (stereo not given) | 0 | 4 | 33* | -4 | 2
COc1ccc(/C(O)=C/c2nc3ccccc3n(-c3ccccc3)c2=O)cc1 | 23 | 39* | 2 | -2 | -7
Cc1ccc(C)c(NC(=O)CCC(=O)NNC(=O)COc2cc(C)ccc2C)c1 | -1 | 0 | 6 | -7 | -38*
Nc1c(C(=O)NCc2ccc3c(c2)OCO3)nnn1Cc1ccc(Br)cc1 | 4 | 31* | -6 | 4 | -4
Cc1ccc(C)c(Sc2ccc(NC(=O)CCN3C(=O)NC4(CCCC4)C3=O)cc2)c1 | 0 | 7 | 3 | 5 | -33*
CCN1C(=S)SC(=O)C1=C1C=C(C)N(Cc2ccco2)C(C)=C1 | 0 | 171* | 3 | 5 | -9
COC(=O)C1CCN(CC(=O)N(C)c2c(N)n(Cc3ccccc3)c(=O)[nH]c2=O)CC1 | 0 | 0 | -2 | -5 | -36*
Cc1nc2cccnc2n1C1CCN(S(=O)(=O)c2ccc(Cl)cc2)CC1 | 2 | 16 | -3 | 4 | 9
COc1ccc2c(c1O)-c1ccccc1CCN(C)C2 | 0 | 0 | -2 | -2 | -16
SMILES | TRHR agonist | D1 ag | TRHR PAM | D1 PAM | D1 antagonist
CC(C)OCc1cc(CN2CCN(c3ccccc3)CC2)c(O)c2ncccc12 | -2 | -2 | -3 | -3 | 0
O=C(O)CCC(=O)N1CCN(c2nc3ccccc3s2)CC1 | 0 | 0 | -1 | 2 | -69*
CCN(CC)S(=O)(=O)c1ccc2c(c1)N(CC(=O)NCCc1ccc(OC)c(OC)c1)C(=O)CO2 | 1 | 3 | -3 | 0 | 6
C=CCOC(=O)C1=C[C@H](c2coc3ccccc3c2=O)C[C@H](OCc2ccc(CO)cc2)O1 | -1 | 8 | -1 | -3 | 22
CC1(C)Oc2ccc(C(=O)NN)cc2NC1=O | 1 | 2 | -5 | -12 | -38*
NS(=O)(=O)c1cccc(NC(=O)COc2ccc([N+](=O)[O-])cc2)c1 | 0 | -1 | 33* | 2 | -1
Cc1c(CN2CCC(n3nccc3NC(=O)C3CCOC3)CC2)[nH]c2ccccc12 (stereo not given) | 0 | 2 | 4 | -2 | 7
Cc1ccc(C)c(OCC(=O)Nc2ccccc2N2CCCC2)c1 | -1 | 2 | 0 | 1 | 18
CN(C(=O)CSc1nc2ccccc2n1C)C1CCS(=O)(=O)C1 (stereo not given) | 0 | 0 | 7 | -1 | 4
CN1C(=O)Cc2cc(S(=O)(=O)NCc3c(F)cccc3Cl)ccc21 | 0 | 0 | 2 | 3 | 9
CN1C(=O)C(N=Nc2ccccc2C(=O)O)N(C)C1=S (stereo not given) | 12 | 46* | 1 | 3 | 2
O=C(COc1ccc(F)cc1)NCC(c1ccc(Cl)cc1)N1CCCCC1 (stereo not given) | -1 | 13 | 6 | 0 | -16
CN(C)S(=O)(=O)c1ccc(Cl)c(NC(=O)CN2CCN(Cc3ccc4c(c3)OCO4)CC2)c1 | -2 | 10 | -3 | 0 | -58*
COc1ccc(CCNC(=O)CCn2c(=O)c3ccccc3n(CC(=O)Nc3ccccc3F)c2=O)cc1OC | 1 | 0 | 7 | 0 | -4
Cn1c2cc(Br)sc2c2cnn(Cc3c(F)cccc3Cl)c(=O)c21 | 0 | 0 | 14 | 0 | -94*
Cc1ccc(S[C@@H](CCN2CC[C@H](O)CCC2=O)c2ccccc2)cc1 | 0 | 0 | -4 | -3 | -31*
CCCCc1ccc(NC(=S)Nc2ccc(Nc3ccc(OC)cc3)cc2)cc1 | 0 | 1 | -6 | -12 | -3
COc1ccc(COC(=O)c2ccc(Cl)c(S(=O)(=O)N3CC(C)OC(C)C3)c2)cc1 (stereo not given) | 1 | 13 | -3 | 0 | 1
Cc1cccc(C(=O)NNC(=S)NC(=O)c2cccs2)c1 | 20 | 76* | -7 | -9 | -6
COc1ccccc1NS(=O)(=O)c1cc([N+](=O)[O-])ccc1N/N=C/c1c[nH]c2ccccc12 | -1 | 61* | 3 | -7 | -4
CC1(C)O[C@H]2[C@@H](O1)[C@@H](C(=O)Nc1ccccc1O)O[C@@H]1OC(C)(C)O[C@@H]12 | 1 | 2 | -4 | 0 | 24
CSc1cccc(NC(=O)N2CCN(C)CC2)c1 | 0 | 2 | 37* | -1 | -2
N#C/C(=C/c1ccncc1)c1nc2ccccc2c(=O)[nH]1 | 4 | 4 | 2 | 0 | -12
CCOC(=O)c1ccc(Nc2nc3nonc3nc2Nc2cccc(C)c2C)cc1 | 6 | 24 | -3 | -3 | -39*
CCCCCCc1cc2cc(-c3nnc(-c4ccccc4O)o3)c(=O)oc2cc1O | 147* | 356* | 51* | 0 | 2
Cc1ccccc1C(=O)NNc1ncnc2c1cnn2C | 2 | 0 | 16 | -5 | -9

Assay outcomes (PubChem)
